Data as given in ChEMBL document CHEMBL3988442, “University of Dundee, Small-Polar-MMV Screening Library” (2021).
For some of these results: Potency and affinity values are given separately.

What was measured:
Set-up in all cases: scale not given: direction of the effect not stated beside the values
[1] = biological target: Protein translocase subunit SecA (Escherichia coli (strain K12)) (UniProt P10408); test: Assay to Identify E. coli SecA ATPase Inhibitors; format: functional; conditions: 30 µM
Chain of Protein translocase subunit SecA (Escherichia coli (strain K12)) (P10408 whole entry): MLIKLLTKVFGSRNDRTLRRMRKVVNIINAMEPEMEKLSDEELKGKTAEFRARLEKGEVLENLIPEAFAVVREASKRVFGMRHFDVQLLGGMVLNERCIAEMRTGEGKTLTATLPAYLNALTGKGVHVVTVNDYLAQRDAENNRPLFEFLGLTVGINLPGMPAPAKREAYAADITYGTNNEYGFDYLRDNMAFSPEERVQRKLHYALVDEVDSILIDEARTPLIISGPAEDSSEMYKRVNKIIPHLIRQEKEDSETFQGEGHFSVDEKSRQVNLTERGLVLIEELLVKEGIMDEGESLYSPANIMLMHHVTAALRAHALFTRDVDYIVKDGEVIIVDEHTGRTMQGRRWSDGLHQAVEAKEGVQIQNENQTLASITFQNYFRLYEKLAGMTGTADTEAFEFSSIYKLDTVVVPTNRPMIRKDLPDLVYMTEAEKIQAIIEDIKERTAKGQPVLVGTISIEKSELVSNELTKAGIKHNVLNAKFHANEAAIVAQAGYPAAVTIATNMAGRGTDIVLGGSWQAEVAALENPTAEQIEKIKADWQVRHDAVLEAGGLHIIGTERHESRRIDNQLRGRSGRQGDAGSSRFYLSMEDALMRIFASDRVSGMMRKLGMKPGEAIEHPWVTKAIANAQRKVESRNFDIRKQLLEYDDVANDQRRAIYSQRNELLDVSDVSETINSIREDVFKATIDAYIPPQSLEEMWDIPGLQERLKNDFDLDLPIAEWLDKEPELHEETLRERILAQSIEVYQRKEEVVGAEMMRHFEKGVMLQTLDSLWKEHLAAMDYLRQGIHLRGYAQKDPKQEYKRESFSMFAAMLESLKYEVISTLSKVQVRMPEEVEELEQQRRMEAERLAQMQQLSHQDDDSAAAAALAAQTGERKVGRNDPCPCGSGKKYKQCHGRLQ

[2] = biological target: T1, Ubiquitin-activating enzyme e1, putative (Leishmania donovani (strain BPK282A1)) (UniProt E9BSI1); test: Leishmania donovani Ubiquitin Activating Enzyme (LdE1); format: functional; conditions: 30 µM
T1 sequence (whole entry): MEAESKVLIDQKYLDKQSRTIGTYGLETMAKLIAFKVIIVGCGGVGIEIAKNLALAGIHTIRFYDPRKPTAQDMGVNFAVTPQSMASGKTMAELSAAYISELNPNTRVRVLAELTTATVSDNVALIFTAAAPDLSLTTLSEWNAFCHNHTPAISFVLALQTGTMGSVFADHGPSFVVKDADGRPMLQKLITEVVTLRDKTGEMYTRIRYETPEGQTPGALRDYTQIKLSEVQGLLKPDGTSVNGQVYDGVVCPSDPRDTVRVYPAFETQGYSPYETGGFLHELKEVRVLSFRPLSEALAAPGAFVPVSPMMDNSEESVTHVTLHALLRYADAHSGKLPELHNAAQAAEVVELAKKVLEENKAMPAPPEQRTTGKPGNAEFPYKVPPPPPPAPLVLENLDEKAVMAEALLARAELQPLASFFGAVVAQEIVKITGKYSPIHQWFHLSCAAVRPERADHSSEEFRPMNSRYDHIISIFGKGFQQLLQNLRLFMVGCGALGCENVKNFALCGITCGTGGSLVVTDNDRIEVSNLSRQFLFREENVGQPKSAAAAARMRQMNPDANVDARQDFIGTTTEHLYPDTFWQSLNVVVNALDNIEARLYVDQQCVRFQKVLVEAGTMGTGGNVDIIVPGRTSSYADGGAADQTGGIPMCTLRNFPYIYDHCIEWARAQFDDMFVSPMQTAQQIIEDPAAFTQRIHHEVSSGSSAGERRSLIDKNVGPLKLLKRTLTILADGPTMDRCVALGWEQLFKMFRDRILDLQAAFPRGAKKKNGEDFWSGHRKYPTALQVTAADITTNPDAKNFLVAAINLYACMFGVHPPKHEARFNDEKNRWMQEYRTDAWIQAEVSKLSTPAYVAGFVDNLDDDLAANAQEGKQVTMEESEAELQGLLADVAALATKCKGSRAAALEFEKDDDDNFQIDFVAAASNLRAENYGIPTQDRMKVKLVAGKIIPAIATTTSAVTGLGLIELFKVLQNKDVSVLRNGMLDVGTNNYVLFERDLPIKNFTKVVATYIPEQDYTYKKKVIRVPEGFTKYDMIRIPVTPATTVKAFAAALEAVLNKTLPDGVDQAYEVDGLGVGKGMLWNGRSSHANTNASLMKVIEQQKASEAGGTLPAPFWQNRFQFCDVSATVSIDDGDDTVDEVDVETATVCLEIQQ

[3] = biological target: AMP-activated protein kinase, AMPK (Homo sapiens) (UniProt P54646+O43741+P54619+Q9UGJ0+Q9Y478+Q13131+Q9UGI9); test: AMP-dependent Kinase enzyme assay. An in vitro enzyme assay that detects ADP turnover that is directly proportional to AMPK activity. This uses naive AMPK that is activated during the assay with MK-8722; format: functional; conditions: 30 µM
[4] = biological target: Sialic acid-binding Ig-like lectin 9 (Homo sapiens) (UniProt Q9Y336); test: Hs-Siglec9 ALPHAscreen SOP 20170721; conditions: 10 µM
Chain of Sialic acid-binding Ig-like lectin 9 (Homo sapiens) (Q9Y336 whole entry): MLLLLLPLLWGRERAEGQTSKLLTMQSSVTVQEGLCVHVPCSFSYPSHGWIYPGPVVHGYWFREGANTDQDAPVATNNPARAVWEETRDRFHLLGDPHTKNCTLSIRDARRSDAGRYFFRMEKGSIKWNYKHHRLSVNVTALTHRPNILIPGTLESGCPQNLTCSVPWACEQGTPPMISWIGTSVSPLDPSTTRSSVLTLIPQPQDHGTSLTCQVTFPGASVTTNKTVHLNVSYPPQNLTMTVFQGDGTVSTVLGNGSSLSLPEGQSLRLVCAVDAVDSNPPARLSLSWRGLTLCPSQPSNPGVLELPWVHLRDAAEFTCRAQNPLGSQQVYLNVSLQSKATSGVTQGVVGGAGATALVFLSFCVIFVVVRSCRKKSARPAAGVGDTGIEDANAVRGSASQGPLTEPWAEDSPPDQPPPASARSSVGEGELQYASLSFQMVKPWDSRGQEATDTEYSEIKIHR

[5] = tested on: Trypanosoma cruzi; test: Trypanosoma cruzi phosphomannomutase and mannose-1-phosphate guanylyltransferase assay; format: functional; conditions: 10 µM
[6] = biological target: T2, Arginase-2, mitochondrial (Homo sapiens) (UniProt P78540); test: in vitro enzyme assay to detect the production of urea directly proportional to the activity of Arginase II; format: functional; conditions: 33.3 µM; further: in the data most compounds retested in dose-response had high values
T2 sequence (whole entry): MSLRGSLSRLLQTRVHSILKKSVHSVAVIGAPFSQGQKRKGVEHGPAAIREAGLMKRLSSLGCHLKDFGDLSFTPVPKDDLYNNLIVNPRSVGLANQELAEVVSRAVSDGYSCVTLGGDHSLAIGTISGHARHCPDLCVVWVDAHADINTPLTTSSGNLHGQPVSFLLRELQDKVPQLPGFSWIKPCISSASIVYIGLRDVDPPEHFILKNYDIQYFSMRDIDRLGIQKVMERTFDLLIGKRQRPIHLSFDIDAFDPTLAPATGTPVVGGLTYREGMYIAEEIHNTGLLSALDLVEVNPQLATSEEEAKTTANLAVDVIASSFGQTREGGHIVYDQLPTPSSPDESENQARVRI

[7] = biological target: T3, Proteasome subunit beta (Trypanosoma cruzi) (UniProt O96673); test: Trypanosoma cruzi proteasome chymotrypsin-like activity (TcProtChymo) assay.; further: in the data most compounds retested in dose-response had high values; format: functional; conditions: 9.37 µM
T3 sequence (whole entry): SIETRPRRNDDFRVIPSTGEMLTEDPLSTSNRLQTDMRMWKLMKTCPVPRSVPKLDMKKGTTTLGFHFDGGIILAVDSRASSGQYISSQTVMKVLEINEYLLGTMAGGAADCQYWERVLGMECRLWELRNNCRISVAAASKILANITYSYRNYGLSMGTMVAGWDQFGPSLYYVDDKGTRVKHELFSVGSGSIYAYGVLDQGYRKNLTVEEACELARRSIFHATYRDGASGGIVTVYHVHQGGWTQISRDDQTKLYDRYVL

[8] = organism: Homo sapiens; test: To identify inhibition of the IFN signalling (Jak-Stat) pathway via expression of an eGFP reporter gene under the control of an IFN-stimulated response element (ISRE) containing MxA promoter.; format: functional; conditions: 30 µM
[9] = biological target: T4, Tyrosyl-tRNA synthetase, putative (Trypanosoma cruzi (strain CL Brener)) (UniProt Q4DSP6); test: Trypanosoma cruzi tyrosyl tRNA synthetase (TcYRS) _High Tyrosine SOP; format: functional; conditions: 30 µM; further: in the data most compounds retested in dose-response had high values
T4 sequence (whole entry): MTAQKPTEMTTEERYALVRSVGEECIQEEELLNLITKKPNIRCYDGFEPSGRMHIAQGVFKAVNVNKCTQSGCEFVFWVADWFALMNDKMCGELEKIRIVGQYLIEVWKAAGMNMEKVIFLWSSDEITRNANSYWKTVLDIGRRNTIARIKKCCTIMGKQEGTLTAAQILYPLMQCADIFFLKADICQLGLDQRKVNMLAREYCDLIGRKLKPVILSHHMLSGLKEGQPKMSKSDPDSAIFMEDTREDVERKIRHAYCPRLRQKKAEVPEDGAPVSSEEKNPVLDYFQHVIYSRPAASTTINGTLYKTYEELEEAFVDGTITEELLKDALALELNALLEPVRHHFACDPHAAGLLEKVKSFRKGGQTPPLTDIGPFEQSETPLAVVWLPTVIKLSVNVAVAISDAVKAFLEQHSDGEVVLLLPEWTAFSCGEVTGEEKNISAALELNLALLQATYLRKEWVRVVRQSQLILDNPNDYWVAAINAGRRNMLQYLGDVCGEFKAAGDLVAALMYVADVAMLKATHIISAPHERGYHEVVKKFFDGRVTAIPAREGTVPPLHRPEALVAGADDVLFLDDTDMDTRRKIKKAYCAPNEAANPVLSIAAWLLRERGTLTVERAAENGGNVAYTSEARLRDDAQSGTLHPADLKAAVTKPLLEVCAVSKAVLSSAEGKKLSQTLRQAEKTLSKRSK

[10] = biological target: T4, Tyrosyl-tRNA synthetase, putative (Trypanosoma cruzi (strain CL Brener)); test: Trypanosoma cruzi tyrosyl tRNA synthetase (TcYRS) SOP; format: functional; conditions: 30 µM
[11] = biological target: Chromo domain-containing protein 1 (Saccharomyces cerevisiae (strain ATCC 204508 / S288c) (Baker's yeast)) (UniProt P32657); test: ScCHD-1 Enzyme Inhibition Assay; format: functional; conditions: 30 µM; further: in the data most compounds retested in dose-response had high values
Chain of Chromo domain-containing protein 1 (Saccharomyces cerevisiae (strain ATCC 204508 / S288c) (Baker's yeast)) (P32657 whole entry, the tested form may be a part): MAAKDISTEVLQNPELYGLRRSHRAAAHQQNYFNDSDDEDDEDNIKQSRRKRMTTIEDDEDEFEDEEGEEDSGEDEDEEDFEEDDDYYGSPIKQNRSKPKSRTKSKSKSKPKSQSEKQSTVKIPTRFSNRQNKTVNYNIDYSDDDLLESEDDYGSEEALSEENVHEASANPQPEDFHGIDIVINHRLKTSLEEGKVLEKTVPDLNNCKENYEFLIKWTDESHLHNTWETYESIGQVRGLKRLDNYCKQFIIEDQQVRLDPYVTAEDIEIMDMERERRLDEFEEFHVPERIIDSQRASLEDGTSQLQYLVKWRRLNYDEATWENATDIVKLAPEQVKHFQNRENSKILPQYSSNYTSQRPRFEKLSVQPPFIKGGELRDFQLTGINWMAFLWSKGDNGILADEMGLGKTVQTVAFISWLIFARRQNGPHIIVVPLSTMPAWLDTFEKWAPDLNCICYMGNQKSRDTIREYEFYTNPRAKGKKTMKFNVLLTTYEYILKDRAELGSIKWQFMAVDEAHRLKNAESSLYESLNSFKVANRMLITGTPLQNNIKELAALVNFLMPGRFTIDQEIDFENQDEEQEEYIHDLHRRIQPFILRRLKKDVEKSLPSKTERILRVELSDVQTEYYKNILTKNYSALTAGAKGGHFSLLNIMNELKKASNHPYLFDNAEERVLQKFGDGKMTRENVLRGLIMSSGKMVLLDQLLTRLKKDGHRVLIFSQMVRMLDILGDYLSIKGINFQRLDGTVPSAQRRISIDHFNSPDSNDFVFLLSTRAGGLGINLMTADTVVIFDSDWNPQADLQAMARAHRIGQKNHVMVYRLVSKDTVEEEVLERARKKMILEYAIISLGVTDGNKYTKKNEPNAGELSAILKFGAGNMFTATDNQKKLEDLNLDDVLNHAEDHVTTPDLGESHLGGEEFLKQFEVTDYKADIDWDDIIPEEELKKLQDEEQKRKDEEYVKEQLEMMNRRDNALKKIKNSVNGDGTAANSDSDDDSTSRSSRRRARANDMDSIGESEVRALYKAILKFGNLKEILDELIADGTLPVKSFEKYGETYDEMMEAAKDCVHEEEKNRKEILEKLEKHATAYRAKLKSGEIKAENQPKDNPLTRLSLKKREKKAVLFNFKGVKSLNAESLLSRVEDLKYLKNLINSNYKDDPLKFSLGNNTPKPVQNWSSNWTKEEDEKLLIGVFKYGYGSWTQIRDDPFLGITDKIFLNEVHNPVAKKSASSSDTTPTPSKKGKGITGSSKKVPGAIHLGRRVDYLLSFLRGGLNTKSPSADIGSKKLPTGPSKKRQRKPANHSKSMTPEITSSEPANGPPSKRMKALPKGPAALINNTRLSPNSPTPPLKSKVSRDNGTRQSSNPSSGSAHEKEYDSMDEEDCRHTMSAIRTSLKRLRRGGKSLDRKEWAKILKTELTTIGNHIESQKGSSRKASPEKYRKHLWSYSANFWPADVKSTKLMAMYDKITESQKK

Row | SMILES | Percent Effect [1] | Percent Effect [2] | Percent Effect [3] | Percent Effect [4] | Percent Effect [5] | Percent Effect [6] | Percent Effect [7] | Percent Effect [8] | Percent Effect [9] | Percent Effect [10] | Percent Effect [11]
1 | CCN(Cc1ccc2c(c1)OCO2)C(=O)c1ccc(C)[nH]c1=O | -4.38% | 13.2% | -8.05% | -3.99% | 11.5% | -1.92% | 11.9% | 15.1% | 10.3% | 19.5% | -15.7%
2 | CCN1CC(C(=O)N2CCC(Oc3ccccc3C)CC2)CC1=O (configuration not stated) | -1.72% | 2.74% | 2.75% | 3.46% | -7.94% | 2% | 8.65% | 7.65% | 3.12% | 21% | -0.203%
3 | CCc1nc(C(=O)N2CCCC2)nn1-c1ccccc1Cl | -7.61% | 10.5% | -8.39% | 16.4% | 4.95% | 2.16% | 2.62% | 4.97% | 7.39% | 18.5% | -7.11%
4 | CC(C)Oc1ncnc2c1CCN(Cc1cccs1)CC2 | 3.01% | 0% | 24.6% | 8.66% | -0.193% | -43.9% | 3.76% | 8.59% | 6.25% | 10% | -1.96%
5 | CC(C)Cc1noc(CN2CCN(c3nccs3)CC2)n1 | -8.59% | 10.4% | 5.21% | 0.0825% | -5.99% | -2.13% | 6.25% | 33.3% | 0.971% | 7.32% | -3.68%
6 | O=C(Nc1cn[nH]c1)c1ccc(O)nc1 | -0.619% | 13.2% | 4.46% | 12.7% | 2.82% | -0.766% | 5.68% | 1.45% | 8.33% | 21.9% | -8.54%
7 | Cc1cccc(N2CC[C@@H]3CN(C(=O)c4ccco4)CCO[C@@H]3C2)n1 | -3.29% | 10.7% | 10.8% | 3.1% | -3.15% | 4.89% | 9.78% | 6.1% | 7.45% | 14.1% | -6.54%
8 | CN(C)c1cc(C(=O)NCCc2n[nH]c(=O)[nH]2)ccn1 | -2.65% | 2.63% | 5.52% | 7.32% | -0.487% | 4.73% | 7.38% | 5.92% | 3.19% | 5.2% | -2.56%
9 | Cc1cccc(C(=O)N2CCN(S(C)(=O)=O)[C@@H](C)C2)c1C | -5.53% | -2.74% | 15.2% | -4.05% | -1.57% | -2.27% | 0.71% | 9.6% | 0% | 0% | 0.913%
10 | COc1ccc(CS(=O)(=O)CC(=O)NCc2ccccc2F)cc1F | -3.22% | 7.89% | 5.57% | -2.07% | -2.63% | 8.28% | 17.2% | -0.495% | 4.25% | 5.2% | -2.98%
11 | Cc1scc(C(=O)N2CCC3(CCCN(C)C3=O)C2)c1-c1ccccc1 (configuration not stated) | -0.994% | 0% | 1.8% | -1.74% | -3.09% | 1.91% | 7.41% | -8.13% | -2.65% | 9.76% | -4.36%
12 | CCC(C)c1noc(C2CCN(C(=O)c3cccs3)CC2)n1 (configuration not stated) | -0.878% | 7.79% | 1.18% | 3.86% | -2.65% | -2.76% | 13.8% | 23.9% | 4.3% | 11.1% | -1.15%
13 | CS(=O)(=O)N1C[C@@H]2CC[C@H](C1)N(Cc1cscn1)C2=O | -4.04% | 11% | -5.85% | 7.01% | 6.35% | -4.39% | 9.85% | 3.89% | 6.25% | 18.5% | -6.64%
14 | O=C(NCc1ccccn1)N(Cc1ccc(F)cc1F)C1CC1 | -3.99% | 12.7% | 3.15% | 9.47% | -0.0944% | -1.52% | 5% | 12% | 5.42% | 13.9% | -5.13%
15 | Cn1cc(CN2CCC3(C2)CN(Cc2ccsc2)C3)cn1 | -5.1% | 2.6% | -2.26% | 5.86% | 3.64% | 1.38% | 10.5% | -4.61% | 3.23% | 8.64% | 1.08%
16 | CCN(CC)C(=O)c1ccc(-c2ccsc2)nc1C | -1.54% | 6.94% | 5.62% | -7.86% | -4.37% | -0.442% | 25.3% | -1.98% | 4.21% | 5.13% | -1.47%
17 | CCOc1ccccc1Nc1nc2c(C)nn(C)c2c(=O)n1C | -4.55% | 20.8% | 1.12% | 10.9% | 3.64% | 6.9% | 10.7% | -5.39% | 8.6% | 18.5% | -6.44%
